Results taken from PubChem BioAssay (NCATS).
Records with an inconclusive call do not appear. Active and inactive are the calls of the source. Calls follow the shape of the dose curve; as a rule, active = well fitted cell-killing curve with a large enough effect; inconclusive = small, poorly fitted or top-dose-only effect, or effect the other way; inactive = flat fitted curve, though single readings scatter.

Experiments:
Assay in all cases: Primary qHTS to identify gynecologic anti-cancer compounds using libraries of approved drugs and bioactive compounds (AID 1345084); also: nearly all actives have a fitted effect of over 55% in size
C33A = conditions: Gynecologic cancer cell panel viability, ATPlite luminescence, 48 h; series mostly up to 57.5 µM
Procedure, shortened: (§1)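 Cell viability after 48 h drug treatment, ATPlite luminescence readout; five doses.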

CAOV3 = conditions: Gynecologic cancer cell panel viability, ATPlite luminescence, 48 h; series mostly up to 57.5 µM
Procedure, shortened: as §1

CASKI = conditions: Gynecologic cancer cell panel viability, ATPlite luminescence, 48 h; series mostly up to 57.5 µM
Procedure, shortened: as §1

Es-2 = conditions: Gynecologic cancer cell panel viability, ATPlite luminescence, 48 h; series mostly up to 57.5 µM
Procedure, shortened: as §1

HeLa = conditions: Gynecologic cancer cell panel viability, ATPlite luminescence, 48 h; series mostly up to 57.5 µM
Procedure, shortened: as §1

Hek293T = conditions: Gynecologic cancer cell panel viability, ATPlite luminescence, 48 h, control line for the selectivity index; series mostly up to 57.5 µM
Procedure, shortened: as §1

JEG-3 = conditions: Gynecologic cancer cell panel viability, ATPlite luminescence, 48 h; series mostly up to 57.5 µM
Procedure, shortened: as §1

OV90 = conditions: Gynecologic cancer cell panel viability, ATPlite luminescence, 48 h; series mostly up to 57.5 µM
Procedure, shortened: as §1

PA-1 = conditions: Gynecologic cancer cell panel viability, ATPlite luminescence, 48 h; series mostly up to 57.5 µM
Procedure, shortened: as §1

SKOV3 = conditions: Gynecologic cancer cell panel viability, ATPlite luminescence, 48 h; series mostly up to 57.5 µM
Procedure, shortened: as §1

Tov-21-G = conditions: Gynecologic cancer cell panel viability, ATPlite luminescence, 48 h; series mostly up to 57.5 µM
Procedure, shortened: as §1

Tov112D = conditions: Gynecologic cancer cell panel viability, ATPlite luminescence, 48 h; series mostly up to 57.5 µM
Procedure, shortened: as §1
% is scaled to controls: 0 for no effect and ±100 for the full control effect.

C=C1CC[C@@H]2[C@](C)(CO)[C@H](O[C@@H]3O[C@H](CO)[C@@H](O)[C@H](O)[C@H]3O)CC[C@@]2(C)[C@@H]1C/C=C1/C(=O)OC[C@H]1O
inactive: Potency (C33A) | Potency (CAOV3) | outcome (CASKI) | Potency (Es-2) | Potency (HeLa) | Potency (Hek293T) | Potency (JEG-3) | Potency (OV90) | Potency (PA-1) | Potency (SKOV3) | Potency (Tov-21-G) | Potency (Tov112D)

COc1c2c(c(C)c3c1C(=O)OC3)OC1(C)CC(O)C34OC(OC)(CC(O)C3(C)C1C2)OC4(C)C (centres undefined)
inactive: Potency (C33A) | Potency (CAOV3) | outcome (CASKI) | Potency (Es-2) | Potency (HeLa) | Potency (Hek293T) | Potency (JEG-3) | Potency (OV90) | Potency (PA-1) | Potency (Tov-21-G) | Potency (Tov112D)

COC(=O)C1=CO[C@@H](O[C@@H]2O[C@H](CO)[C@@H](O)[C@H](O)[C@H]2O)[C@H]2[C@@H]1[C@H](O)C[C@]2(C)O
inactive: Potency (C33A) | Potency (CAOV3) | outcome (CASKI) | Potency (Es-2) | Potency (HeLa) | Potency (Hek293T) | Potency (JEG-3) | Potency (OV90) | Potency (PA-1) | Potency (Tov-21-G) | Potency (Tov112D)

CC(C)c1ccc2c(c1)C(=O)CC1C(C)(C(=O)O)CCCC21C (centres undefined)
inactive: Potency (C33A) | Potency (CAOV3) | outcome (CASKI) | Potency (Es-2) | Potency (HeLa) | Potency (Hek293T) | Potency (JEG-3) | Potency (OV90) | Potency (PA-1) | Potency (SKOV3) | Potency (Tov-21-G) | Potency (Tov112D)

COc1cccc2c1c(O)c(C(=O)N(C)c1ccc(C(F)(F)F)cc1)c(=O)n2C
inactive: Potency (C33A) | Potency (CAOV3) | outcome (CASKI) | Potency (Es-2) | Potency (HeLa) | Potency (Hek293T) | Potency (JEG-3) | Potency (OV90) | Potency (PA-1) | Potency (SKOV3) | Potency (Tov-21-G) | Potency (Tov112D)

C/C=C/C=C/C=C/C(=O)OC1C=C2C(O)OC(=O)[C@]2(O)[C@@]2(C)CCCC(C)(C)[C@H]12 (some centres undefined)
inactive: Potency (C33A) | Potency (CAOV3) | outcome (CASKI) | Potency (Es-2) | Potency (HeLa) | Potency (Hek293T) | Potency (JEG-3) | Potency (OV90) | Potency (PA-1) | Potency (Tov-21-G) | Potency (Tov112D)

O=C(Cn1c2ccccc2c2nc3n(c(=O)c21)CCS3)N1CCCC1
inactive: Potency (C33A) | Potency (CAOV3) | outcome (CASKI) | Potency (Es-2) | Potency (HeLa) | Potency (Hek293T) | Potency (JEG-3) | Potency (OV90) | Potency (PA-1) | Potency (Tov-21-G) | Potency (Tov112D)

C=C(CO)C(=O)O[C@H]1C[C@@]23O[C@@H]2CC/C(=C/[C@H]2OC(=O)C(=C)[C@H]12)CO[C@H]3O
inactive: Potency (C33A) | Potency (CAOV3) | outcome (CASKI) | Potency (Es-2) | Potency (HeLa) | Potency (Hek293T) | Potency (JEG-3) | Potency (OV90) | Potency (PA-1) | Potency (Tov-21-G) | Potency (Tov112D)

C[C@@H]1O[C@@H](OC2C(O[C@H]3[C@H](O[C@H]4CC[C@@]5(C)C(CC[C@]6(C)C5CC=C5C7CC(C)(C)CC(O)[C@]7(C)CC[C@]56C)C4(C)C)O[C@H](C(=O)O)[C@@H](O)[C@@H]3O)OC(CO)C(O)C2O)[C@H](O)[C@H](O)[C@H]1O (some centres undefined)
inactive: activity change, negative = cytotoxicity (C33A) 9.23% [at 11.6 µM] | activity change, negative = cytotoxicity (CAOV3) 0.0107% [at 11.6 µM] | activity change, negative = cytotoxicity (CASKI) 13.1% [at 11.6 µM] | activity change, negative = cytotoxicity (Es-2) 2.61% [at 11.6 µM] | activity change, negative = cytotoxicity (HeLa) 3.53% [at 11.6 µM] | activity change, negative = cytotoxicity (Hek293T) 5.4% [at 11.6 µM] | activity change, negative = cytotoxicity (JEG-3) 7.17% [at 11.6 µM] | activity change, negative = cytotoxicity (OV90) 7.68% [at 11.6 µM] | activity change, negative = cytotoxicity (PA-1) 0.277% [at 11.6 µM] | activity change, negative = cytotoxicity (SKOV3) 6.34% [at 11.6 µM] | activity change, negative = cytotoxicity (Tov-21-G) 5% [at 11.6 µM] | activity change, negative = cytotoxicity (Tov112D) 11.6% [at 11.6 µM]

CC1(C)CC[C@]2(C(=O)O)[C@H](O)C[C@]3(C)C(=CCC4[C@@]5(C)CC[C@H](O[C@@H]6OC[C@@H](O)[C@H](O)[C@H]6O)[C@@](C)(C(=O)O)C5CC[C@]43C)[C@@H]2C1 (some centres undefined)
inactive: Potency (C33A) | Potency (CAOV3) | outcome (CASKI) | Potency (Es-2) | Potency (HeLa) | Potency (Hek293T) | Potency (JEG-3) | Potency (OV90) | Potency (PA-1) | Potency (SKOV3) | Potency (Tov-21-G) | Potency (Tov112D)

COC(=O)CCC1(C)C(C(C)(C)O)C(O)CC2(C)Oc3c(C)c4c(c(OC)c3CC21)C(=O)OC4 (centres undefined)
inactive: Potency (C33A) | Potency (CAOV3) | outcome (CASKI) | Potency (Es-2) | Potency (HeLa) | Potency (Hek293T) | Potency (JEG-3) | Potency (OV90) | Potency (PA-1) | Potency (SKOV3) | Potency (Tov112D)

C=C[C@H]1[C@H](O[C@@H]2O[C@H](CO)[C@@H](O)[C@H](O)[C@H]2O)OC=C(C(=O)OC)[C@H]1CCO
inactive: Potency (C33A) | Potency (CAOV3) | outcome (CASKI) | Potency (Es-2) | Potency (HeLa) | Potency (Hek293T) | Potency (JEG-3) | Potency (OV90) | Potency (PA-1) | Potency (SKOV3) | Potency (Tov-21-G) | Potency (Tov112D)

COc1ccccc1N1CCN(CCCCNC(=O)c2ccc(-c3cscn3)cc2)CC1
inactive: Potency (C33A) | Potency (CAOV3) | outcome (CASKI) | Potency (Es-2) | Potency (HeLa) | Potency (Hek293T) | Potency (JEG-3) | Potency (OV90) | Potency (PA-1) | Potency (Tov-21-G) | Potency (Tov112D)
